High-throughput results: PubChem BioAssay, several laboratories
BoNT A protease: BoNT/A light chain protease inhibitors, primary screen, biochemical, flow cytometry, MLPCN library; AID 588499, 2011; 0.17% of 360,000 active; multiplex microsphere protease substrate cleavage; Botulinum neurotoxin type A light chain protease (Clostridium botulinum A str. ATCC 3502); inhibition, % at 10 µM; also: plate controls were buffer without enzyme for full effect and enzyme alone for no effect
SARS 3CLpro inh: SARS-CoV 3CLpro protease inhibitors, primary screen, biochemical, quenched FRET. recombinant SARS-CoV 3CLpro, quenched FRET peptide cleavage. inhibition, % at 6 µM. 0.14% of 290,000 active; in the data active = inhibition above about 12%
Autofluor counter: compound fluorescence in toxin protease inhibitor counterscreen. compound autofluorescence counterscreen, microsphere flow cytometry; hits give high values. fluorescence intensity (test concentration not listed). 3.1% of 360,000 active. AID 624483; in the data active = fluorescence intensity above about 16000; inconclusive = no clear call, values can overlap the other calls
BJeLR viability: MLPCN primary cell-based screen for lethality selective to Ras in HRASV12 cells. BJeLR (HRASV12) viability, CellTiter-Glo ATP luminescence, 48 h. inhibition, % (concentration not given with the values). 0.17% of 300,000 active; in the data active = inhibition above about 50%; inconclusive = no clear call, values can overlap the other calls
Anthrax LF inh2: Bacillus anthracis LF protease inhibitors, primary screen, biochemical, multiplex microsphere, MLPCN library; multiplex microsphere protease cleavage assay; inhibition, % at 10 µM; 0.12% of 360,000 active; AID 588501, 2011; also: plate controls were buffer without enzyme for full effect and enzyme alone for no effect
Target sequence (P15917 whole entry, looked up): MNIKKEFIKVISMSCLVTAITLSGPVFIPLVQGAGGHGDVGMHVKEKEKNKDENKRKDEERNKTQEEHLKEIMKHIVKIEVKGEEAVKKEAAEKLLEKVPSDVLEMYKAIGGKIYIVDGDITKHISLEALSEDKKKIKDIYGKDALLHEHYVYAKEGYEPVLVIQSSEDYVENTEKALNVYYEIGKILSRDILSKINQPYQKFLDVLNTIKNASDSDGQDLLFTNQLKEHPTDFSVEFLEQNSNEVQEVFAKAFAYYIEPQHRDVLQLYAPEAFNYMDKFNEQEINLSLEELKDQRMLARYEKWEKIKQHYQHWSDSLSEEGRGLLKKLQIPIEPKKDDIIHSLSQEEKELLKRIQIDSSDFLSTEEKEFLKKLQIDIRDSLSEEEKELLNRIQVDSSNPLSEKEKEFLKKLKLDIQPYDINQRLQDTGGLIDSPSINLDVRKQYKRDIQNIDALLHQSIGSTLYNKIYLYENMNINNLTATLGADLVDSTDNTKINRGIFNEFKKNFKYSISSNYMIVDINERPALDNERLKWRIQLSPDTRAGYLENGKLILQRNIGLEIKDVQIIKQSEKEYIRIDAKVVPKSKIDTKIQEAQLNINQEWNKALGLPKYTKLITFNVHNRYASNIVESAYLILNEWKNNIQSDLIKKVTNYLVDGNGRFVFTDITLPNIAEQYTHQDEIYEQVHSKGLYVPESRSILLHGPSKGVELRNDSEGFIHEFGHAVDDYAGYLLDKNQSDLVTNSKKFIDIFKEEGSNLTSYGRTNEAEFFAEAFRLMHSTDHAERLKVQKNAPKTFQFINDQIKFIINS
BoNT-F LC inh: BoNT/F light chain protease inhibitors, primary screen, biochemical, flow cytometry, MLPCN library; Multiplex microsphere protease cleavage assay; inhibition, % at 10 µM; 0.22% of 360,000 active; Botulinum neurotoxin type F light chain protease (Clostridium botulinum); in the data active = inhibition above about 35%, passing the limit was not always enough; inconclusive = no clear call, values can overlap the other calls; also: plate controls were buffer without enzyme for full effect and enzyme alone for no effect
Starred values were filed as active, the others as inactive; ? = inconclusive; . = no result given. A selection: hits, their analogues and other compounds. The true share with any hit is near 3.6%. Rule as the data show it, unless noted: active = inhibition above about 30%; inconclusive = no clear call, values can overlap the other calls; inactive = below that.

SMILES | BoNT A protease | SARS 3CLpro inh | Autofluor counter | BJeLR viability | Anthrax LF inh2 | BoNT-F LC inh
CC(C)(C)OC(=O)N1CCC[C@H]1C(=O)NCc1ccc(F)cc1F | 0.7 | . | 5959 | . | 9.2 | 1.6
COc1nc(Nc2ccc(O)cc2)nc(OC(C(F)(F)F)C(F)(F)F)n1 | -0.6 | 3.1 | 16552* | -3.5 | -5.3 | -6.9
C=CCn1c(SCc2csc(C)n2)nc2sc3c(c2c1=O)CCCC3 | -0.7 | 5.9 | 4287 | -3.0 | -0.4 | -15.1
CCN(CC)Cc1c(O)ccc2occ(C(=O)c3ccccc3)c12 | 2.9 | -6.3 | 3587 | -0.3 | -3.0 | ?
COc1ccc(CN2C(=O)c3cccnc3C2Nc2ccc(OC)c(Cl)c2)cc1 (stereo not given) | ? | 3.2 | 22056* | 1.6 | -0.5 | 2.4
O=C(O)C(Cc1ccc(OS(=O)(=O)Cc2ccccc2)cc1)NS(=O)(=O)Cc1ccccc1 (stereo not given) | 0.1 | . | 2950 | . | 6.3 | -3.5
Cc1nc(C(=O)Nc2cccc(Cl)c2)nn1-c1cc(OC(C)C)c(Cl)cc1Cl | ? | 0.2 | 23251* | 6.7 | 0.5 | -4.1
O=C(Nc1ccc(C(F)(F)F)cc1Cl)c1ccc(Cn2cc(Br)cn2)o1 | -1.0 | 1.9 | 11651 | -1.1 | 1.5 | -20.9
OCCCn1c(-c2ccccc2)nc(=S)c2c1CCCC2 | ? | 2.1 | 21784* | -3.2 | 0.7 | 1.5
CCS(=O)(=O)NCc1ccc2c(c1)cc(C)n2C | 10.4 | -10.0 | 4442 | -11.1 | -72.5 | -115.9
Cc1ccc(C)c(NC(=O)COC(=O)COc2cccc3c2OC(C)(C)C3)c1 | -0.4 | . | ? | 8.2 | -2.1 | -3.1
O=C(NC1(C(F)(F)F)NC(=O)N(c2ccc(F)c(Cl)c2)C1=O)c1ccncc1 (stereo not given) | -3.0 | 1.7 | 23968* | -1.0 | -4.2 | -1.5
COc1ccccc1Oc1ccc2c(c1)C(=O)N(CC1CCCO1)C2=O (stereo not given) | -1.5 | -0.9 | ? | -7.9 | 15.8 | ?
CC(=O)Nc1ccc(C(=O)Cn2nnc3ccccc3c2=O)cc1 | 3.4 | -2.3 | 18940* | -5.6 | -2.2 | 2.4
CCOCCCNS(=O)(=O)c1ccc(NC(=O)N2c3ccccc3Sc3ccccc32)cc1 | -1.3 | 7.4 | 11183 | -9.2 | 0.4 | -11.2
COc1ccc(C2C(Oc3ccccc3)C(=O)N2c2cc(C)ccc2C)cc1OC (stereo not given) | -1.0 | 7.1 | 20605* | -7.7 | -11.4 | -2.8
CSc1nnc(CCCCCNC(=O)OC(C)(C)C)o1 | 0.7 | -0.8 | 4067 | -5.8 | 8.0 | ?
N=c1c2c(n(Cc3ccc(Cl)cc3)c3c1CCC3)CCC2 | -1.5 | 3.3 | 20485* | -18.9 | -0.7 | -1.4
O=C(C[C@H]1C/C=C\CC[C@@H](Cc2ccc(F)cc2)C(=O)O[C@@H](c2ccccc2)CNC1=O)N[C@@H](CO)Cc1ccccc1 | -0.1 | . | 3916 | . | -1.6 | 0.2
COc1ccccc1-c1ccc(=O)n(CC(=O)NC(C)(C)C)n1 | ? | -1.8 | 16772* | . | -0.6 | -5.6
COc1ccc(NC(=O)/C(C#N)=C\c2ccc(N3CCOCC3)o2)cc1 | -0.9 | 0.8 | 6770 | 8.9 | 1.2 | 7.7
CCOC(=O)N1CCN(CC(=O)N2c3ccccc3CC2C)CC1 (stereo not given) | -2.7 | -0.4 | 25433* | -10.5 | -0.5 | -3.4
COc1ccc(S(=O)(=O)N2CCCCCC2)cc1C(=O)OCc1cccc(OC)c1OC | -3.3 | . | 5675 | -4.2 | 1.0 | -9.2
Cn1cnc([N+](=O)[O-])c1Sc1ncnc2nc[nH]c12 | 0.1 | 5.5 | 2902 | 68.9* | 8.1 | 6.7
COc1ccccc1NC(=O)Nc1ncccc1C | 2.1 | -0.2 | 22096* | 2.1 | 0.2 | 1.4
SMILES | BoNT A protease | SARS 3CLpro inh | Autofluor counter | BJeLR viability | Anthrax LF inh2 | BoNT-F LC inh
NC(=O)CN(c1ccc([N+](=O)[O-])cc1)S(=O)(=O)c1ccccc1 | -0.3 | 3.2 | 3549 | -0.5 | -0.4 | -7.4
COCCNc1oc(-c2ccccc2Cl)nc1S(=O)(=O)c1ccc(C)cc1 | -0.6 | . | 4112 | . | -5.8 | 0.9
CCCCC(CCC(=O)Nc1nccs1)C(=O)O (stereo not given) | ? | 3.1 | 20150* | -1.7 | -2.5 | -0.2
Nc1cc(=O)[nH]c(SCC(=O)Nc2ccc(N3CCOCC3)cc2)n1 | 0.4 | . | 3643 | . | -2.8 | -8.1
Cc1ccc(S(=O)(=O)c2nc(C(C)(C)C)oc2N2CCOCC2)cc1 | 0.1 | 2.1 | 16379* | 4.6 | 1.3 | -2.1
CNC(=O)N(O)C1N(/N=C/c2ccccc2OC)C(=S)SC1(C)C (stereo not given) | 0.6 | -5.5 | 3909 | 2.3 | 19.5 | 0.1
COc1cc(-c2nnc3sc(-c4ccco4)nn23)cc(OC)c1OC | ? | 0.6 | 23532* | 3.8 | -2.2 | -5.1
Cc1cccc(-c2nc(=S)c3c(n2Cc2ccco2)CCCC3)c1 | 3.4 | 5.1 | 22703* | -11.7 | -10.5 | 1.2
CCOc1ncnc2c1oc1nc(CC(C)C)c3c(c12)CC(C)(C)OC3 | 2.1 | 0.6 | 19881* | -16.7 | -0.3 | 3.1
CCOC(=O)CN1C(=O)C(O)(CC(=O)c2cccc(OC)c2)c2ccccc21 (stereo not given) | -0.6 | -0.1 | 23744* | -8.8 | -3.5 | 1.2
Cn1c(SCC(=O)N/N=C/C=C\c2ccco2)nc2ccccc21 | 0.7 | -1.7 | 22987* | 3.0 | 0.1 | 1.7
O=C(Nn1c(C2CCC2)nc2ccccc2c1=O)C1CCC1 | 10.6 | 1.9 | 16974* | -13.8 | -4.8 | 13.6
Oc1ccc(Cl)cc1C=Nc1ccccc1Br | 0.1 | -6.6 | 2081 | -12.2 | 0.6 | -1.1
N#Cc1cccc(C(c2nnnn2C2CCCC2)N2CCC(Cc3ccccc3)CC2)c1 (stereo not given) | -1.3 | 0.4 | 5535 | 2.5 | -1.5 | -2.1
COc1ccc(C)cc1N=Nc1ccc(O)c2ncccc12 | -2.2 | -0.7 | 1844 | 7.4 | -5.4 | -29.8
C=CCN(c1ccc(C(=O)NC(C)C)cc1)S(C)(=O)=O | 0.1 | 1.6 | 23751* | 4.7 | -5.3 | -1.8
O=C1c2ccccc2C(=O)N1CCc1nc(-c2ccccn2)no1 | 4.6 | -0.9 | 21427* | -9.5 | -4.0 | 5.3
COc1ccc(NC(=O)CNc2cc(C)ccc2C)cc1S(=O)(=O)N1CCOCC1 | -0.2 | . | 8749 | . | -7.0 | -4.6
COC(=O)c1ccc(CNC(=O)/C=C/c2cc([N+](=O)[O-])ccc2OC(F)F)cc1 | 2.5 | 2.0 | 19547* | -3.1 | -4.3 | 1.3
COc1ccc(C(=O)Nc2cc(C)on2)c(OC)c1 | -2.2 | 0.9 | ? | -6.0 | -12.5 | -6.5
Cn1ccnc1Sc1nnnn1-c1ccccc1 | -1.0 | 1.0 | 20712* | -2.2 | -0.3 | -2.6
Cc1cccc(OCC(=O)Nc2cccc(C(=O)Nc3ccccc3C(=O)O)c2)c1 | 0.3 | 5.0 | 1922 | -3.3 | -2.1 | -6.1
CC(=O)Nc1ccc(NC(=O)C2CCN(S(=O)(=O)c3ccc4c(c3)OCCO4)CC2)cc1 | 0.2 | . | 3767 | . | -5.4 | -2.4
Cc1ccc(CN2CCN(C(=O)c3ccco3)CC2)cc1 | -0.8 | 1.9 | 2542 | -9.7 | -1.9 | 1.2
CCOCCCn1c(=S)[nH]c2cc(C(=O)NCCOC)ccc2c1=O | 1.5 | -2.8 | 19971* | -4.9 | -1.9 | 1.4
